Bioassay records (PubChem BioAssay)
This is a sample that favours compounds with a hit; in the whole collection about 4.2% have one here.
hgDAF-12 ag: hgDAF-12 agonism, primary luciferase screen; HEK293 GAL4-hgDAF12 UAS-luciferase reporter, agonist luminescence; normalized to butyrate control; actives 1.8% (n = 370,000); activation, % at 6.8 µM;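 active = activation above a cutoff set at the mean of all screened compounds plus 3 SD, cut at about 10% in these data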;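 note: 0% = DMSO wells and 100% = sodium butyrate wells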
Wnt act: Wnt/beta-catenin pathway activation. actives 1.2% (n = 300,000). AID 743398. Wnt/beta-catenin reporter cell assay, activator, plate reader. activation, % at 9.35 µM; in the data active = activation above about 30%, passing the limit was not always enough;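 note: 0% = neutral control wells and 100% = positive control wells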
hcDAF12 agonist: activates DAF-12 receptor from parasite H. contortus | HEK293 hcDAF-12 lit1-tk-luc reporter, luminescence; 0% DMSO, 100% Δ7-dafachronic acid | activation, % at 6.8 µM | actives 1.4% (n = 370,000);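 active = activation above the mean of all tested compounds plus 3 SD, cut at about 5.5% in these data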;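 note: 100% = response to 3 µM Δ7-dafachronic acid high control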
ssDAF12 agonist: activators of S. stercoralis DAF-12 nuclear receptor; HEK293 ssDAF-12/GRIP1 lit1-tk-luc reporter, luminescence; % of 3 µM dafachronic acid response; activation, % at 6.8 µM; actives 1% (n = 370,000); AID 652126;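 active = activation above the mean over all tested compounds plus 3 SD, cut at about 0.9% in these data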;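 note: 0% = DMSO-only wells and 100% = 3 µM delta7-dafachronic acid wells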
DAX1 inh: blocks DAX1 repression of SF-1 activated StAR promoter. actives 1.1% (n = 370,000). AID 652010. inhibition, % at 6.8 µM. HEK293T StAR-luciferase reporter, SF-1/DAX-1 repression relief;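 active = inhibition above the mean over all tested compounds plus 3 SD, cut at about 3.6% in these data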;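 note: 0% = DAX-1 cells with DMSO and 100% = cells lacking DAX-1 with DMSO; higher inhibition means more luminescence from relief of DAX-1 repression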
esBAF inh: SWI/SNF esBAF complex inhibition | reporter increase, % at 12.5 µM | actives 2% (n = 350,000) | AID 602393 | mouse ES cells, Bmi1-luciferase knock-in reporter, 24 h; 100% = twice the neutral-well signal; in the data active = activation above about 40%;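 note: 0% = median of the plate's neutral control wells and 100% = double that signal; a rise in the Bmi1 reporter signal indicates esBAF inhibition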
hgDAF12 conf: hgDAF-12 agonism, confirmation assay; shares compounds with hgDAF-12 ag; HEK293 GAL4-hgDAF12 luciferase reporter, agonist mode; percent of butyrate response; activation, % at 6.8 µM; actives 80% (n = 3,300); AID 743050;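 active = mean activation over triplicate wells above the hit cutoff derived from the earlier primary screen, cut at about 11% in these data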;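 note: 0% = DMSO low control and 100% = 2 mM sodium butyrate high control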
LXR ag 2: LXR-beta agonism as DAF-12 counter-screen; shares compounds with hgDAF-12 ag; HEK293 Gal4-LXR luciferase reporter, 24 h; activation, % at 6.8 µM; 3,300 tested, under 10 active; AID 743051;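 active = mean activation of the triplicate above a set limit carried over from the primary screen, none filed active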
Target sequence (P55055 whole entry, looked up, the tested form may be a part): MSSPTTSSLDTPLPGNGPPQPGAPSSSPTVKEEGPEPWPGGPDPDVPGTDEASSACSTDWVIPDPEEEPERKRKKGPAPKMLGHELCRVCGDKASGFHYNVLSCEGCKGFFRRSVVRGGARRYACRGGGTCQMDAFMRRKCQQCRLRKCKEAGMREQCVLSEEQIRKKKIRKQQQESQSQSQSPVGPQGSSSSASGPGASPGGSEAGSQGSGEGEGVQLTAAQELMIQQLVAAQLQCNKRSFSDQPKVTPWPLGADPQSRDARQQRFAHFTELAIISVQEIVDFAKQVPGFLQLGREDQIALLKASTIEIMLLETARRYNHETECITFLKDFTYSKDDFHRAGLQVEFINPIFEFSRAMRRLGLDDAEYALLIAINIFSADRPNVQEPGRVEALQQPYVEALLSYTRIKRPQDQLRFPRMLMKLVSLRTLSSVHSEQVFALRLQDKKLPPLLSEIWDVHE
* hit, by the source's call; ? = inconclusive; / = no result shown; ! = a repeat was not active.

SMILES | hgDAF-12 ag | Wnt act | hcDAF12 agonist | ssDAF12 agonist | DAX1 inh | esBAF inh | hgDAF12 conf | LXR ag 2
Cc1ccc(NC(=O)Nc2ccc(F)cc2)nc1 | 6 | / | 0 | 0 | 1 | / | / | /
COc1cccc(Nc2nc3ccc(OC)cc3s2)c1 | 17* | 2 | 3 | 0 | 3 | / | 18* | 1
Cc1ccc(Nc2nc(N)nc(CSc3ncccn3)n2)cc1 | 16* | / | 3 | 1 | 2 | 26 | 14* | 1
C[C@H](CO)N1C[C@H](C)[C@H](CN(C)Cc2ccccc2F)Oc2cc(C#CC3CC3)ccc2S1(=O)=O | / | / | / | / | / | -2 | / | /
O=C(Nc1ccc(Br)cc1)c1ccccc1Br | 13* | 8 | 3 | 0 | 1 | 78* | 16* | 1
CO[C@@H]1CN(C)C(=O)c2cc(NC(=O)Cc3ccccc3)ccc2OC[C@H](C)N(C(C)=O)C[C@H]1C | / | / | / | / | / | 0 | / | /
COc1ccc(C(=O)c2cc3cccc(OC)c3o2)cc1 | 19* | 10 | 1 | -1 | 3 | 60* | 14* | 1
CNC(=O)COc1ncnc2sccc12 | -1 | 3 | -1 | -1 | 1 | -8 | / | /
O=C(CSc1nc2ccccc2[nH]1)c1ccccc1F | 16* | ? | 5.8* | 0 | 1 | 52* | 12* | 1
C(=Cc1cnc2ccccc2n1)c1ccc2c(c1)OCO2 | -7 | -1 | -2 | -1 | 0 | -83 | / | /
Cc1cccc(Nc2nc3ccccc3s2)c1C | 21* | 27 | 5 | 1.3* | 3 | / | 20* | 1
Cc1ccc(-c2cc(C(=O)Nc3cccnc3)[nH]n2)c(O)c1C | 14* | 44* | 1 | -1 | 1 | / | 16* | 1
CCCCCOc1ccc(CSc2n[nH]c(C)n2)cc1 | 7 | 11 | 0 | 0 | 2 | / | / | /
CS/C(N)=N/N=C/c1c(O)ccc2ccccc12 | 19* | ? | 5 | 1.0* | 2 | / | 13* | 0
Cc1nn(-c2ccccc2)c(N)c1N=Nc1ccc2ccccc2c1 | 23* | 12 | 3 | 1 | 3 | ? | 18* | 1
Cc1ccc(C(=O)Nc2nnc(SCC(=O)N3CCCc4ccccc43)s2)cc1 | 14* | 26 | 4 | 1 | 4.2* | / | 9 | 1
O=C(N/N=C/C(Cl)=C\c1ccccc1)c1cccs1 | 18* | 39* | 4 | 1.4* | 2 | / | 16* | 1
CCN(CC(=O)Nc1c(F)cccc1F)C(=O)c1ccc2c(=O)n3c(nc2c1)CCC3 | 16* | 8 | 0 | -1 | 0 | 23 | 2 | 0
Oc1ccc(-c2cnc3ccccc3n2)cc1 | 15* | 53* | 4 | -1 | 2 | / | 20* | 1
Cc1ccc(-n2ncc(C(=O)NC3CC3)c2C2CCN(C(=O)OC(C)(C)C)CC2)cc1 | -1 | 1 | 0 | -1 | 0 | 6 | / | /
CCCNC(=O)C[C@@H]1CC[C@@H]2[C@H](COC[C@H](O)CN2C(=O)Nc2cccc(Cl)c2)O1 | / | / | / | / | / | 7 | / | /
Cc1occc1C(=O)N/N=C/c1cccc2ccccc12 | 21* | 18 | 5.8* | 1.0* | 2 | 69* | 14* | 1
CCOC(=O)c1sc(Nc2ccc(F)cc2)nc1C | 4 | -5 | 0 | -1 | 1 | / | / | /
O=C(O)Cn1cc(/C=c2/sc3nc4ccccc4n3c2=O)c2ccccc21 | 17* | -2 | 5.9* | 0 | 3 | / | 11* | 0
C[C@@H]1CN([C@@H](C)CO)C(=O)Cc2cc(NC(=O)CCCN(C)C)ccc2O[C@H]1CN(C)C | / | / | / | / | / | 0 | / | /
SMILES | hgDAF-12 ag | Wnt act | hcDAF12 agonist | ssDAF12 agonist | DAX1 inh | esBAF inh | hgDAF12 conf | LXR ag 2
O=C(NCCSc1ccccc1)c1ccccc1F | 13* | -1 | 5.8* | -1 | 2 | 47* | 13* | 1
CC(C)(C)c1ccc(NC(=O)c2ccsc2)cc1 | 17* | 27 | 6.5* | 1.0* | 3 | / | 16* | 1
COc1ccccc1/C=C/C=N/Nc1cccc(C(=O)O)c1 | 15* | 25 | 4 | 1.6* | 3 | 12 | 22* | 1
COc1ccc(/C=N/NC(=O)CCC(=O)Nc2ccccc2)cc1OC | 2 | -1 | 0 | -1 | 0 | / | / | /
COc1ccc(C(=O)Nn2c(SCc3cccc([N+](=O)[O-])c3)nc3ccccc3c2=O)cc1 | 0 | / | 1 | -2 | 1 | -31 | / | /
c1ccc(-c2nc3ccccc3s2)nc1 | 13* | 59*! | 3 | 1 | 3 | 11 | 18* | 1
O=C(N/N=C\C=C\c1ccco1)c1cc(-c2ccc3ccccc3c2)n[nH]1 | 16* | 57* | 4 | 1 | 3 | / | 7 | 0
C#CC1(NC(=S)Nc2cccc(OC)c2)CCCCC1 | 15* | -1 | 2 | 0 | 1 | / | 1 | 0
Cc1ccc(OCc2ccc(Br)cc2)c([N+](=O)[O-])n1 | 18* | 61* | 4 | 1 | 4.0* | / | 14* | 1
COc1ccc(-c2nnc(NC(=O)c3c(OC)cccc3OC)s2)cc1 | 0 | 0 | -1 | -1 | -1 | 0 | / | /
Cc1noc(C)c1NC(=O)Nc1ccc2c(c1)C(=O)N(C)[C@H]1CC[C@@H](CC(=O)N[C@@H]3CCN(Cc4ccccc4)C3)O[C@H]1CO2 | / | / | / | / | / | 1 | / | /
COc1ccc(C(=O)NC(=S)N2CCC(C)CC2)cc1Br | 32* | 0 | 0 | -1 | 1 | 12 | -1 | 0
CCOc1cc(/C=N/NC(=O)C(=O)N/N=C/c2ccc(O)c(OCC)c2)ccc1O | -1 | 0 | -2 | -1 | 0 | 9 | / | /
C[C@H]1CN([C@@H](C)CO)C(=O)c2cc(NC(=O)c3ccncc3)ccc2O[C@@H]1CN(C)C(=O)Nc1ccc2c(c1)OCO2 | / | / | / | / | / | 2 | / | /
Cc1nc2cc(NC(=O)Nc3cccc4ccccc34)ccc2n1C | 18* | 13 | 2 | 0 | 3 | 26 | 12* | 1
O=C(Nc1ccccc1)c1ccc(CSc2ncccn2)cc1 | 16* | / | 4 | 0 | 3 | 3 | 17* | 1
C[C@@H]1CN([C@H](C)CO)S(=O)(=O)c2ccc(C3=CCCCC3)cc2O[C@H]1CN(C)C(=O)Nc1ccc2c(c1)OCO2 | / | / | / | / | / | 4 | / | /
Clc1cccc(CSc2nc3ccncc3[nH]2)c1 | 4 | 12 | 1 | 0 | 2 | 33 | / | /
O=C(O)c1ccc(N=Nc2c(O)[nH]c3cc(Cl)ccc23)cc1 | 17* | 53* | 5 | 0 | 3.7* | / | 19* | 1
